Binding signal data for 16 sequences are collected here from publication PMC3315485, “Probing the Informational and Regulatory Plasticity of a Transcription Factor DNA–Binding Domain”.

Where a chain is given by its changes, count along the chain named.

What all share (experiment): MITOMI; MITOMI, 295 K (22 C); buffer, salt and pH not stated in the material; high values mean tight binding
Holding throughout (details): protein: ivt; label: fluorescent; dsDNA, one strand shown

In assay [1] the target is T1, MarA wild type (WQR) (Escherichia coli, UniProt P0ACH5 1-127).
T1 sequence: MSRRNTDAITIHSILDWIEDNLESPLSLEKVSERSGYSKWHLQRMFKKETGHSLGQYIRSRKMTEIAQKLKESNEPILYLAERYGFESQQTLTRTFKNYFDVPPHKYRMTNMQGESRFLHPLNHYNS
The essentials:
(§1)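 Each fluorescently labelled MarA protein variant, made by in vitro transcription and translation with the RTS E. coli HY kit plus tRNA-lys-bodipy-fl, was tested by MITOMI against 64 synthesized mar binding site variants. Protein and DNA fluorescence were read on Genepix at 295K. Association constants, measured by MITOMI, are reported for each site relative to the highest-affinity site for the same protein variant.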

Assay [2] addresses T2, MarA RQR (Escherichia coli, UniProt P0ACH5 1-127, W40R).
T2 sequence: T1 sequence with W40R
The essentials:
as §1

The target of assay [3] is T3, MarA SAR (Escherichia coli, UniProt P0ACH5 1-127, W40S;Q43A).
T3 sequence: T1 sequence with W40S, Q43A
Put shortly:
as §1

The target of assay [4] is T4, MarA TRR (Escherichia coli, UniProt P0ACH5 1-127, W40T;Q43R).
T4 sequence: T1 sequence with W40T, Q43R
Put shortly:
as §1

Assay [5] addresses T5, MarA RTR (Escherichia coli, UniProt P0ACH5 1-127, W40R;Q43T).
T5 sequence: T1 sequence with W40R, Q43T
The essentials:
as §1

With ATGGGACGTTTTGCTAAAT, the binding signal is 0.34 Ka relative to the best site of the variant in assay [1], 0.136 Ka relative to the best site of the variant in assay [2], 0.498 Ka relative to the best site of the variant in assay [3] and 0.361 Ka relative to the best site of the variant in assay [4].
On to ATGACCCGTTTTGCTAAAT, for which the binding signal in assay [1] is 0.32 Ka relative to the best site of the variant; in assay [2], 0.701 Ka relative to the best site of the variant; in assay [5], 0.63 Ka relative to the best site of the variant; in assay [3], 0.573 Ka relative to the best site of the variant; in assay [4], 0.379 Ka relative to the best site of the variant.
In the same order, the values of ATGCATCGTTTTGCTAAAT are 0.317 Ka relative to the best site of the variant, 0.112 Ka relative to the best site of the variant, 0.186 Ka relative to the best site of the variant, 0.449 Ka relative to the best site of the variant and 0.422 Ka relative to the best site of the variant.
In the same order, the values of ATGGATCGTTTTGCTAAAT are 0.224 Ka relative to the best site of the variant, 0.112 Ka relative to the best site of the variant, 0.202 Ka relative to the best site of the variant, 0.393 Ka relative to the best site of the variant and 0.365 Ka relative to the best site of the variant.
In the same order, the values of ATGCTACGTTTTGCTAAAT are 0.363 Ka relative to the best site of the variant, 0.117 Ka relative to the best site of the variant, 0.285 Ka relative to the best site of the variant, 0.491 Ka relative to the best site of the variant and 0.571 Ka relative to the best site of the variant.
Regarding ATGTTACGTTTTGCTAAAT, the binding signal in assay [1] is 0.288 Ka relative to the best site of the variant; in assay [2], 0.135 Ka relative to the best site of the variant; in assay [5], 0.177 Ka relative to the best site of the variant; in assay [3], 0.202 Ka relative to the best site of the variant; in assay [4] it was 0.518 Ka relative to the best site of the variant.
For ATGATACGTTTTGCTAAAT, the binding signal in assay [1] is 0.279 Ka relative to the best site of the variant; in assay [2] it was 0.108 Ka relative to the best site of the variant; in assay [5], 0.208 Ka relative to the best site of the variant; in assay [3] it was 0.962 Ka relative to the best site of the variant; in assay [4] it was 0.498 Ka relative to the best site of the variant.
Regarding ATGTGCCGTTTTGCTAAAT, the binding signal in assay [1] is 0.245 Ka relative to the best site of the variant; in assay [2] it was 0.134 Ka relative to the best site of the variant; in assay [5], 0.201 Ka relative to the best site of the variant; in assay [3], 0.236 Ka relative to the best site of the variant; in assay [4], 0.407 Ka relative to the best site of the variant.
As for ATGGCACGTTTTGCTAAAT, the binding signal in assay [1] was 1 Ka relative to the best site of the variant; in assay [2] it was 0.647 Ka relative to the best site of the variant; in assay [5], 0.432 Ka relative to the best site of the variant; in assay [3], 0.741 Ka relative to the best site of the variant; in assay [4], 0.392 Ka relative to the best site of the variant.
On the same counts, the results for ATGTACCGTTTTGCTAAAT are 0.215 Ka relative to the best site of the variant, 0.142 Ka relative to the best site of the variant, 0.989 Ka relative to the best site of the variant, 0.25 Ka relative to the best site of the variant and 0.417 Ka relative to the best site of the variant.
Turning to ATGTAGCGTTTTGCTAAAT, the binding signal in assay [1] was 0.284 Ka relative to the best site of the variant; in assay [2], 0.0898 Ka relative to the best site of the variant; in assay [5], 0.685 Ka relative to the best site of the variant; in assay [3], 0.152 Ka relative to the best site of the variant; in assay [4], 0.356 Ka relative to the best site of the variant.
As for ATGAGACGTTTTGCTAAAT, the binding signal was 0.307 Ka relative to the best site of the variant in assay [1]; 0.0985 Ka relative to the best site of the variant in assay [2]; 0.229 Ka relative to the best site of the variant in assay [5]; 0.913 Ka relative to the best site of the variant in assay [3]; 0.362 Ka relative to the best site of the variant in assay [4].
Turning to ATGTCACGTTTTGCTAAAT, the binding signal is 0.38 Ka relative to the best site of the variant in assay [1]; 0.819 Ka relative to the best site of the variant in assay [2]; 0.306 Ka relative to the best site of the variant in assay [5]; 0.302 Ka relative to the best site of the variant in assay [3]; 0.461 Ka relative to the best site of the variant in assay [4].
In the same order, the values of ATGACACGTTTTGCTAAAT are 0.709 Ka relative to the best site of the variant, 0.337 Ka relative to the best site of the variant, 0.249 Ka relative to the best site of the variant, 0.637 Ka relative to the best site of the variant and 0.369 Ka relative to the best site of the variant.
Take ATGATCCGTTTTGCTAAAT: the binding signal is 0.22 Ka relative to the best site of the variant in assay [1]; 0.117 Ka relative to the best site of the variant in assay [2]; 0.175 Ka relative to the best site of the variant in assay [5]; 0.872 Ka relative to the best site of the variant in assay [3]; 0.466 Ka relative to the best site of the variant in assay [4].
On the same counts, the results for ATGTAACGTTTTGCTAAAT are 0.345 Ka relative to the best site of the variant, 0.135 Ka relative to the best site of the variant, 0.514 Ka relative to the best site of the variant, 0.232 Ka relative to the best site of the variant and 0.492 Ka relative to the best site of the variant.
